Measurements taken from PubChem BioAssay (NCI).
Compounds without any hit were thinned out: in the full panel of roughly 83,000, 20% have a hit.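 The endpoint reported here, percent growth, reads 100 for growth as untreated, 0 for no net growth and -100 for all cells dead.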 The source made the active and inactive calls. The calls were made as follows: active = growth percent below 10; inactive = the rest.

Each molecule was assayed on SK-OV-3 ovarian (assay: NCI-60 one-dose screen, 48 h (100 = growth as untreated, 0 = no growth, -100 = all killed)). Conditions: 10 µM.

| SMILES | growth |
| --- | --- |
| CC(=O)OC/C=C(/C)C[P+](c1ccccc1)(c1ccccc1)c1ccccc1 | 94.7% (inactive) |
| CCOC(=O)c1cc(C(=O)c2cc(OC)cc(OC)c2)n2ncc3ccccc3c12 | 37.6% (inactive) |
| C=CCN(CC=C)C(=O)[C@H](CC)[C@@H]1CC[C@@H](C)[C@@H]([C@H](C)[C@@H](O)[C@@H](C)C(=O)[C@H](CC)C2O[C@]3(C=CC(=O)[C@]4(CC[C@@](C)([C@H]5CC[C@](O)(CC)[C@H](C)O5)O4)O3)[C@H](C)C[C@@H]2C)O1 (stereo not given in full) | 41% (inactive) |
| Cc1c2c(nn1C(=O)c1nn(-c3ccc(Cl)cc3)cc1O)-c1ccccc1CC2 | 13% (inactive) |
| O=C(CCn1cnc2c(cc(-c3ccccc3)n2-c2ccccc2)c1=O)Nc1ccc(F)cc1 | 64.6% (inactive) |
| COc1ccc(-c2onc(N)c2-c2cc(OC)c3c(c2)OCO3)cc1 | 38.7% (inactive) |
| CCCN(CCC)C(=O)[C@H](CC)[C@@H]1CC[C@@H](C)[C@@H]([C@H](C)[C@@H](O)[C@@H](C)C(=O)[C@H](CC)C2O[C@]3(C=C[C@@H](O)[C@]4(CC[C@@](C)([C@H]5CC[C@](O)(CC)[C@H](C)O5)O4)O3)[C@H](C)C[C@@H]2C)O1 (stereo not given in full) | 3.96% (active) |
| CCOC(=O)c1cc(C(=O)c2cc(OC)c(OC)c(OC)c2)n2c1ccc1c3cccnc3ccc12 | 78.1% (inactive) |
| COc1cc(NC(=O)Nc2cnc(Nc3ccc(N4CCOCC4)cc3)nc2Oc2cccc(OC)c2)cc(OC)c1 | 42.2% (inactive) |
| Fc1ccc2[nH]cc(-c3nc(-c4ccsc4)cs3)c2c1 | 80.5% (inactive) |
